A selection: hits, their analogues and other compounds. The true share with any hit is near 13%.
ALDH1A1 inh = qHTS Assay for Inhibitors of Aldehyde Dehydrogenase 1 (ALDH1A1). Aldehyde dehydrogenase 1A1 (Homo sapiens), P00352. Purified ALDH1A1, NADH fluorescence, propionaldehyde substrate. Potency, µM (highest dose often 75.3 µM), inactives show at the top dose activity, negative = inhibition, actives largely listed as inhibitors. 220,000 compounds, 7.3% hits; active = well fitted inhibition curve with a large enough effect, not every such curve was filed as active; inconclusive = small, poorly fitted or top-dose-only effect, or another doubt; inactive = no such curve, though single readings can be large or run the other way;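 also: potency is read from the fitted curve at half-maximal effect; plate controls were no enzyme wells and a reference inhibitor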
Target sequence (P00352 whole entry, looked up): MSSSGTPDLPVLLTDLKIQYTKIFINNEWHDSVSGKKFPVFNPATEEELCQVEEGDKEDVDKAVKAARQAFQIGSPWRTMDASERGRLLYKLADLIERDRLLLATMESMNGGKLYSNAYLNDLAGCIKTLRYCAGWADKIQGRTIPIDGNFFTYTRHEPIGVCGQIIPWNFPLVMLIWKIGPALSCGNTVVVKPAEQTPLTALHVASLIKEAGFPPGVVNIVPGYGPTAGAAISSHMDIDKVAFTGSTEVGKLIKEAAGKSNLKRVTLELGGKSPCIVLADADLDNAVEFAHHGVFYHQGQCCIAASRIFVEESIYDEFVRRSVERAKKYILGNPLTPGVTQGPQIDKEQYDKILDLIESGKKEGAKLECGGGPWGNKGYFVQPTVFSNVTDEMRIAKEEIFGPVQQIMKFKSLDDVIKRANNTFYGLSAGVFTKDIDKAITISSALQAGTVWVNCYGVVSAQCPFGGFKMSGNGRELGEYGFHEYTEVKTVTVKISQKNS
Sfp inh = qHTS Assay for Inhibitors of Bacillus subtilis Sfp phosphopantetheinyl transferase (PPTase) | 4'-phosphopantetheinyl transferase ffp (Bacillus subtilis), Q9F4F7 | Biochemical Sfp PPTase activity, qHTS | Potency, µM, for the others: largest response in the series, negative = inhibition, hits mostly inhibitors | 310,000 compounds, 3.5% hits | AID 1490, 2009;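 also: the enzyme is Sfp with the accession as filed and its product quenches rhodamine fluorescence; potency is read from the fitted curve at half-maximal effect; 0% = enzyme reaction without inhibitor and -100% = no enzyme wells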
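Step 1, compound plus 15 nM Sfp-PPTase, 15 min, room temperature. Step 2, add rhodamine-CoA (5 uM) and BHQ-2-YbbR (12.5 uM). Step 3, read 525/598 nm fluorescence at 0 and 30 min.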
G9a block = qHTS Assay for Inhibitors of Histone Lysine Methyltransferase G9a. Histone-lysine N-methyltransferase EHMT2 (Homo sapiens), Q96KQ7. G9a H3K9 monomethylation, AlphaScreen, 2 h. Potency, µM (highest dose often 102 µM), inactives show top-dose activity, negative = inhibition, actives largely listed as inhibitors. 350,000 compounds, 8.8% hits; also: potency is read from the fitted curve at half-maximal effect; % is scaled to controls: 0 for no effect and ±100 for the full control effect; nearly all actives have a fitted effect of over 75% in size
Target sequence (Q96KQ7 913-1193 limits assumed): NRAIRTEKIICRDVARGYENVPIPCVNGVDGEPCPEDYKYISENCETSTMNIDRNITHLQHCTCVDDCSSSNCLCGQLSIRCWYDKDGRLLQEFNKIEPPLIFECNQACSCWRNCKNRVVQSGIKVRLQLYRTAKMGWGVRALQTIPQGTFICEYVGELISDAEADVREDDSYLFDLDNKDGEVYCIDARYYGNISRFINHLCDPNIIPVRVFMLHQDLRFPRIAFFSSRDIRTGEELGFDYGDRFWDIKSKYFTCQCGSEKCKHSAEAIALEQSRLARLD
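AlphaScreen read-out: biotin-H3K9 peptide (500 nM) methylation by 20 nM enzyme with 20 uM SAM, 2 h at room temperature after 15 min compound preincubation; anti-monomethyl H3K9 antibody plus donor/acceptor beads, 10 min dark.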
Lamin A splicing = qHTS Assay for Modulators of Lamin A Splicing | Potency, µM (highest dose often 46.1 µM), without a hit: at the top dose ratio change, negative = inhibition, usual class: inhibitors | HeLa LMNA splicing GFP/RFP minigene ratio, 48 h | 200,000 compounds, 0.01% hits; active = well fitted inhibition curve with a large enough effect in the signal ratio, with a control signal flat, not every such curve was filed as active; inconclusive = small, poorly fitted or top-dose-only effect, or effect the other way, or a change in a side signal; the % refers to the signal ratio; also: potency is read from the fitted curve at half-maximal effect; % is scaled to controls: 0 for no effect and ±100 for the full control effect
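Read-out is the ratio of GFP to DsRed2 object intensity, acquired by 488 nm laser-scanning cytometry on HeLa lamin A-EGFP minigene reporter cells. Compound incubation 48 hrs at 37 °C in Opti-MEM with 2% FBS; DMSO 0.5% final.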
miR-21 act = qHTS Assay for Modulators of miRNAs and/orActivators of miR-21. HeLa miR-21 FLuc reporter, luciferase, 48 h. Potency, µM (titrated, usually from 38.3 µM), for inactives: top-dose activity change, positive = activation, hits mostly activators. 340,000 tested, under 10 active. AID 2288, 2010;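 also: % of control where 0% means no effect; miR-21 action dims this reporter so a rising signal means less miR-21 action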
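Compounds were titrated across several concentrations (up to approximately 40 uM) and incubated 48 hours with HeLa miR-21-FLuc reporter cells (miR-21 target sequence downstream of FLuc, endogenous miR-21). Readout was firefly luciferase luminescence after lytic detection reagent.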
JMJD2E inh = qHTS Assay for Inhibitors of Human Jumonji Domain Containing 2E (JMJD2E) | Potency, µM (highest dose often 57.1 µM), inactives show at the highest dose activity change, negative = inhibition, most hits filed as inhibitors | 230,000 compounds, 1.6% hits | JMJD2E catalytic domain, FDH-coupled NADH fluorescence (FDH is formaldehyde dehydrogenase);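 also: potency is read from the fitted curve at half-maximal effect; 0% = wells with enzyme and -100% = buffer wells without enzyme; nearly all actives have a fitted effect of over 50% in size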
An asterisk follows results filed as active; ? = inconclusive; . = no result given; [ ] = dose if it differs, or a comment. Unless noted, calls follow the shape of the dose curve; as a rule, active = well fitted curve in the direction sought with a large enough effect; inconclusive = small, poorly fitted or top-dose-only effect, or another doubt; inactive = no such curve, though single readings can be large; an effect the other way counts as inactive or inconclusive.

SMILES	ALDH1A1 inh	Sfp inh	G9a block	Lamin A splicing	miR-21 act	JMJD2E inh
O=c1oc2c(CN3CCOCC3)c(O)c(Cl)cc2c2c1CCCC2	?	56µM*	79µM*	?	-7%	?
COc1ccc(N=N/C(C(C)=O)=C(/C)O)cc1	1%	14%	1%	.	-25%	4%
CCC(C)(C)N(C(=O)CCC(=O)Nc1cc(C)on1)C(C(=O)NC(C)(C)C)c1ccc(OC)cc1 (stereo not drawn)	.	18%	17%	.	-1%	.
CCNc1ncc2nc(-c3ccccc3)c(=O)n(Cc3cccs3)c2n1	?	17%	-4%[0.501 µM]	?	.	.
COc1ccc([C@]23Cc4cc(OC)c(OC)cc4C(O2)C2=C(CC4(CCCCC4)OC2=O)O3)cc1	.	1%	-8%[2.33 µM]	.	-18%[7.66 µM]	.
C#CCOCCOCCOCCNc1nc(N2CCN(C(=O)[C@H](Cc3cc4ccccc4[nH]3)n3cc([C@@H](N)C(C)CC)nn3)CC2)nc(N2CCN(C(=O)[C@H](Cc3cc4ccccc4[nH]3)n3cc([C@@H](N)Cc4ccc(O)cc4)nn3)CC2)n1 (stereo partly drawn)	-3%	50µM*	-7%[12.7 µM]	.	5%	-9%
Cc1nc2ccccc2c2c(N)c3ccccc3n12	-6%	-1%	18µM*	-13%[46 µM]	5%	-2%
CCOC(=O)/C(C#N)=N/Nc1c(C)n(C)n(-c2ccccc2)c1=O	7.9µM*	-90%	18µM*	-15%[46 µM]	5%	?
CCn1c(CCn2ccnc2C)n[nH]c1=S	15%	3%	?	-10%	-3%	-5%
COc1ccc(S(=O)(=O)Cc2ccc(C(=O)N3CCN(c4ccccn4)CC3)o2)cc1	-2%	-8%	-7%	-1%	-5%	-5%
Cc1cccc(OCC(=O)Nc2ccccc2OCc2cc(=O)n3cc(C)ccc3n2)c1	.	.	-6%[59 µM]	-4%[46 µM]	3%	.
COc1ccc(OC)c(NC(=O)Cn2c(=O)cc(C)c3c(C)nn(-c4cccc(Cl)c4C)c32)c1	.	.	-32%[59 µM]	.	-1%	.
Cc1ccccc1OCCNc1cc(N2CC(C)NC(C)C2)ccc1[N+](=O)[O-] (stereo not drawn)	-6%	-16%	40µM*	.	?	3%
COc1ccc(N=C(C)C2=C(O)c3ccccc3C2=O)cc1	-4%	-12%	1%[59 µM]	?	-26%	11%
O=C(O)CCc1ccc(-c2ccccc2)n1Cc1ccco1	?	35µM*	32µM*	-1%	0%	?
CN(C)c1ncc2nc(-c3ccccc3)c(=O)n(Cc3cccs3)c2n1	?	16%	-4%[0.501 µM]	-6%	.	.
Cc1cccc(NC(=S)N2CCC(NC(=O)c3ccco3)CC2)c1	.	8%	?	.	-1%	.
CCOC(=O)c1c(-c2ccccc2)csc1NC(=O)c1cc(-c2cccc(OC)c2)on1	.	.	4µM*	.	3%	.
COc1ccccc1NC(=O)Cc1cccc2ccccc12	.	-1%	1%[0.501 µM]	.	-16%	.
CCN(Cc1ccncc1)C(=O)c1cc(COc2ccc(OC)cc2Cl)on1	.	1%	.	.	-42%	.
COc1ccccc1CNC(=O)CCNC(=O)c1ccco1	.	.	4%	.	.	.
COc1cccc(CCNC(=O)Cn2c(-c3cccs3)cc3ccccc32)c1	.	.	-37%[59 µM]	.	-7%	.
S=C(NCCCN1CCOCC1)NCCCN1CCOCC1	2%	7.1µM*	8.9µM*	-3%	0%	-17%
O=C1NC(=S)SC1=C1CCCC1	?	40µM*	18µM*	15%	-4%	-19%
CCOc1cc(C2C(C(=O)Nc3ccccc3)=C(C)Nc3ncnn32)cc(Br)c1O (stereo not drawn)	.	.	10µM*	?	0%	.
SMILES	ALDH1A1 inh	Sfp inh	G9a block	Lamin A splicing	miR-21 act	JMJD2E inh
O=C(CC(=O)c1ccccc1)Nc1cc(C(F)(F)F)ccc1Cl	?	38%	41%[59 µM]	-15%	-2%	-5%
COc1cc(S(=O)(=O)N(Cc2cccnc2)Cc2ccco2)ccc1-n1cnnn1	?	1%	5.6µM*	-1%	4%	-6%
CCOc1cc(C(c2c(C)[nH][nH]c2=O)c2c(C)[nH][nH]c2=O)ccc1OCc1ccc([N+](=O)[O-])cc1	?	3%	?	-1%	1%	-24%
Fc1cccc(C[n+]2csc3ccccc32)c1	0.35µM*	20µM*	11µM*	?	7%	?
CCOc1ccccc1NS(=O)(=O)c1cnc(N)nc1	.	.	10%[59 µM]	2%[46 µM]	-1%	.
COc1ccc(NCc2cc3ccccc3[nH]c2=O)cc1	7.9µM*	7%	50µM*	0%	-31%	?
CN(C)S(=O)(=O)c1cccc(C(=O)OCC(=O)Nc2sccc2C#N)c1	?	79µM*	-34%[59 µM]	7%	-8%	1%
CCOc1ccccc1NC(=O)CN1C(=O)CC(c2ccco2)Sc2ccccc21 (stereo not drawn)	.	.	-30%[59 µM]	.	21%	.
CCCOC(=O)Nc1nc(-c2ccc(C)cc2)c(C)s1	?	-10%	50µM*	.	-36%	-7%
CCCCc1cc(=O)oc2cc(C)c3c(C(C)(C)C)coc3c12	.	.	-36%[59 µM]	.	2%	.
NS(=O)(=O)c1ccc(CCNC(=O)CSc2ccccc2)cc1	3%	10%	8%	-8%	-3%	4%
O=c1c(O)c(-c2ccccc2O)oc2cc(O)cc(O)c12	.	7%	.	.	.	.
O=C(NC(Nc1nc2ccc([N+](=O)[O-])cc2s1)(C(F)(F)F)C(F)(F)F)c1ccccc1Cl	?	28%	79µM*	?	29%	-9%
CCOc1ncccc1C(=O)Nc1cc(S(=O)(=O)N2CCCCC2)ccc1Cl	.	.	24%[12.7 µM]	.	.	.
O=C(OC1CCS(=O)(=O)c2sccc21)c1ccccc1 (stereo not drawn)	22µM*	5%	-4%[59 µM]	?	-5%	1%
O=C(Cc1nc2ccccc2[nH]1)c1ccc(Br)cc1	?	24%	45µM*	-4%[46 µM]	-35%	-19%
O=C1NC2(CCCCC2)C(=O)N1/N=C/c1ccc(O)cc1O	?	-12%	4µM*	1%	-13%	16%
